Assay results taken from the supplement of paper PMC6555819.

How the values were obtained:
Assay in all cases: PBM binding z-score (relative to random genomic background probes); higher = stronger binding; sequences stand for … in GC…GCGATTGACAGCGTAGAATGAAGG
[1] = tested on: FXR:RXRa (NR concentration 270 nM, RXRa partner concentration 90 nM)
Summary of the method: (§1)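 Probes were double-stranded and carried 34-nt variable regions with direct-repeat seeds, single-nucleotide variants, half-site ablations and random human genomic background sequences, printed on custom Agilent 4×180K protein-binding microarrays. Arrays were incubated 1 h with ligand-free nuclear receptor dimers in PBS pH 7.4, 2% milk, 0.02% Triton X-100, 1 mM DTT, 0.2 mg/mL BSA and 0.4 mg/ml salmon testes DNA. Antibodies against each partner (one per run) detected binding, and scanned fluorescence was regression-normalized. Binding z-scores use the random background probes as reference.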

[2] = tested on: LXRa homodimer (NR concentration 270 nM)
Summary of the method: as §1

[3] = tested on: LXRb homodimer (NR concentration 270 nM)
Summary of the method: as §1

[4] = tested on: PPARa:RXRa (NR concentration 270 nM, RXRa partner concentration 90 nM)
Summary of the method: as §1

[5] = tested on: PPARg:RXRa (NR concentration 180 nM, RXRa partner concentration 90 nM)
Summary of the method: as §1

[6] = tested on: PPARg:RXRa 270nM:90nM, anti-RXR (NR concentration 270 nM, RXRa partner concentration 90 nM)
Summary of the method: as §1

[7] = tested on: PPARg:RXRa 30nM:10nM, anti-RXR (NR concentration 30 nM, RXRa partner concentration 10 nM)
Summary of the method: as §1

[8] = tested on: PPARg:RXRa 90nM:30nM, anti-RXR (NR concentration 90 nM, RXRa partner concentration 30 nM)
Summary of the method: as §1

[9] = tested on: PPARg:RXRa DBDmut IVT, anti-RXR (DBD mutation: RXRa K156A/R161A, NR concentration 270 nM, RXRa partner concentration 90 nM)
Summary of the method: as §1

[10] = tested on: LXRa:RXRa (NR concentration 270 nM, RXRa partner concentration 90 nM)
Summary of the method: as §1

Sequence	PBM binding z-score [1]	PBM binding z-score [2]	PBM binding z-score [3]	PBM binding z-score [4]	PBM binding z-score [5]	PBM binding z-score [6]	PBM binding z-score [7]	PBM binding z-score [8]	PBM binding z-score [9]	PBM binding z-score [10]
ATATGTAGGTTAGCTGGGGTCCTTCAGACTAGGC	0.425	-0.109	0.384	2.78	2.96	2.75	0.715	1.78	6.27	–
CCTTACGGGTCACGTGGTTATAGCACGACGAGCG	6.41	-0.108	-0.474	5.88	6.07	5.77	2.2	4.59	3.06	–
CTATGTAGGTCAAGGGGGTCATTCAGTTTGAAAG	7.19	4.49	–	–	–	9.27	8.54	10.3	8.6	5.9
TCTTGTAGATCAACAGGAGGTTAATAAAGATCGA	0.0439	-0.0218	-0.135	1.23	0.6	1.68	2.71	2.08	1.38	–
ATATGTAGGTCAAGGGTCATTCAGGTTGGTTCGC	7.27	5.58	2.07	–	–	10.5	11.7	11.7	8.58	6.25
CTATGTAGGTTAGGGGGGTCATTCAGTTTGAAAG	5.78	3.89	–	–	9.03	7	5.35	7.07	6.54	5.66
CGTCCAAGGTCAAAGGTCAATGAAGAGATGACGG	8.53	4.31	2.18	–	10.8	9.12	8.3	9.78	3.66	7.3
GCTGCTAGGTCAACTGATGGTCATCTAAAGCTCG	4.19	0.86	0.134	3.75	2.92	3.32	0.892	2.34	5.18	–
AGTCAAAGTTGAGGACGAGGTAACGTAAAGCACG	0.359	-0.388	-0.483	0.937	1.44	1.74	0.562	0.984	-0.189	–
TCTAGTTGGTCACGGAGGACACACACGACGGGTA	0.602	0.465	0.417	0.752	1.34	1.7	2.85	2.53	2.26	–
ATATGTAGGTTAGGGGTCATTCAGGTTGGTTCGC	6.13	4.58	3.55	–	11.4	9.8	10.2	11	7.09	5.98
TATCAAAGTTCAAAGGTAACGTAAGTATCCACAC	6.87	6.56	3.08	5.56	6.12	6.03	3.65	5.24	0.181	–
GGAACGAGGGCAAAGTTCATAGCATCTGTCGACG	4.26	3.9	-0.156	6.24	–	9.67	9.74	10.7	4.19	4.95
ACTTACGGCTCAACGAGGTTATAGCACGCGTATA	0.333	0.28	0.162	–	0.821	-0.0206	-0.186	-0.0465	-0.0346	–
ATATGTAGGTTATCGGGTCATACAGTTTGCGCAT	3.18	1.45	1.35	–	7.64	6.2	4.38	5.61	7.63	–
CCTACTGGGCCAAAAAGGTCATTGATGCCGATAA	3.46	3.19	-0.142	–	3.35	3.98	1.41	3.38	3.88	–
TCTGCTAGGTCAACGTTGGTCAGCTAATCTGCTA	3.38	-0.139	0.362	–	2.49	3.4	1.9	2.71	3.92	–
CACACTAGGTCACAGAGGTCAAAGTCCGTGCGTA	7.16	8.63	2.87	–	9.53	7.9	5.64	7.43	7.79	–
AGTCAAAGTTCAGGACGACGTAACGTAAAGCACG	3.58	0.954	-0.163	–	4.42	4.5	1.87	4	-0.52	–
CCTTACGGGTCACTCCAGGTTATATCATCGGAGT	4.99	2.49	0.56	–	3.65	3.72	0.84	2.78	2.96	–
CAAACTAGGTCAAAAGGTCAAAGTCCGCTTCCCG	7.44	6.17	2.63	–	10.2	8.73	7.62	9.1	8.5	–
CCTACTGGGCCAAAGGTGATTGATTCCAATGCTC	-0.0621	-0.216	-0.106	–	8.87	7.96	7.6	8.66	5.69	–
CCTCGGAGGACAACAGGAGGTCATAGCTGCCAGA	2.31	4.2	-0.0136	–	0.961	1.16	0.00805	0.459	0.281	–
TACCCTAGGTCATTCAGGGGCCAGTATAGAAAGC	4.73	8.12	4.99	–	2.52	2.63	0.859	2.15	1.8	–
TCTAGTTGGTCTAAGGTCACACACTCGAAATGCG	4.14	2.63	1.6	–	5.15	6.51	5.71	6.57	2.2	–
GCTGCTAGTTCAACTGATGGTCAGCTAAAGCTCG	-0.0566	-0.53	-0.641	–	-0.618	-0.212	-0.685	-0.415	-0.111	–
GCATATAGGTAATACAAGGTCAAAGTCCGATTGT	3.47	9.94	1.42	–	2.69	3.32	1.39	2.9	4.1	–
